Screens as filed in PubChem BioAssay.
TDP1 inh – qHTS Assay for Inhibitors of Tyrosyl-DNA Phosphodiesterase (TDP1); Tyrosyl-DNA phosphodiesterase 1 (Homo sapiens), Q9NUW8; recombinant TDP1, AlphaScreen DNA substrate cleavage; Potency, µM (series often up to 130 µM), usual class: inhibitors; 350,000 compounds, 0.28% hits; note: nearly all actives have a fitted effect of over 40% in size
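E. coli-derived human Tdp1, 1 nM final. Cpd preinc 15 min RT; substrate 15 nM final, 5 min RT; AS bead mix 10 ug/ml final, 10 min RT. Signal loss = tyrosine-FITC cleavage. No-enzyme wells = max signal.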
ClpP mod – qHTS Assay for Activators of ClpP. ATP-dependent Clp protease proteolytic subunit (Bacillus subtilis (strain 168)), P80244. purified B. subtilis ClpP, FRET peptide cleavage, 20 min. Potency, µM (doses to about 57.5 µM). 340,000 compounds, 1.9% hits; active = well fitted falling curve with a large enough effect; inconclusive = small, poorly fitted or top-dose-only effect; inactive = no such curve, though single readings can be large or run the other way; note: the source files actives as falling curves though it sought activators and does not explain the sign; nearly all actives have a fitted effect of over 65% in size
Target sequence (P80244 whole entry, looked up): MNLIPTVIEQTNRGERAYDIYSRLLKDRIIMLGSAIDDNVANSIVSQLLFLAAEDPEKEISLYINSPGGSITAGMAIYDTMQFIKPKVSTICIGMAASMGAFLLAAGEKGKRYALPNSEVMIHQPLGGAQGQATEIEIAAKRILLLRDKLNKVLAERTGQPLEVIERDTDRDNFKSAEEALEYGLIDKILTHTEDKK
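FRET quenching reversal measured ClpP activation: 10 microg/mL B. subtilis ClpP at pH 8 with the FRET-FV decapeptide, read at 430 nm after 320 nm excitation. The 20-min minus 0-min signal was scaled between DMSO/no-enzyme wells and ADEP (5.8 microM final).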
DT40 TDP1 no CPT – qHTS for Inhibitors of human tyrosyl-DNA phosphodiesterase 1 (TDP1): qHTS in cells in absence of CPT. DT40 Tdp1-/- hTDP1 cells, no CPT, ATP luminescence, 48 h. AID 686978, 2013. 420,000 compounds, 15% hits. Potency, µM (series often up to 46.2 µM), most hits filed as inhibitors; note: nearly all actives have a fitted effect of over 55% in size
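Camptothecin absent (DMSO only). Human TDP1-complemented DT40 knockout cells, 400 cells/well, 37 °C for minimum 48 hr; ATP measured via CellTiter-Glo, 30 min dark incubation, luminescence.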
TDP1 cell CPT – qHTS for Inhibitors of human tyrosyl-DNA phosphodiesterase 1 (TDP1): qHTS in cells in presence of CPT | chicken DT40 Tdp1-/-;hTDP1 cells + 20 nM CPT, ATP luminescence, 48 h | Potency, µM (series often up to 46.2 µM), usual class: inhibitors | 420,000 compounds, 12% hits | AID 686979, 2013; note: nearly all actives have a fitted effect of over 55% in size
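Cell growth measured by CellTiter-Glo luminescence after a minimum 48 h, 37 C compound exposure with 20 nM CPT in Tdp1-knockout DT40 cells stably expressing hTDP1, seeded 400/well; qHTS titration format.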
A number is an active result; n = inactive; u = inconclusive; x = no result shown; [ ] = dose if it differs, or a comment. Shown are actives, neighbours in structure and some others; about 17% of the full set was active somewhere. Unless noted, calls come from the whole dose curve; as a rule, active = well fitted curve in the direction sought with a large enough effect; inconclusive = small, poorly fitted or top-dose-only effect, or another doubt; inactive = no such curve, though single readings can be large; an effect the other way counts as inactive or inconclusive.

SMILES | TDP1 inh | ClpP mod | DT40 TDP1 no CPT | TDP1 cell CPT
Cc1nc(C(=O)N/N=C/c2[nH]ncc2Br)cs1 | n | x | u | u
CCCn1c(SCN2C(=O)c3ccccc3C2=O)nc2cc(Cl)ccc2c1=O | n | 25µM | 23µM | 21µM
CCCOc1ccc(/C=N/NC(=S)Nc2ccccc2[N+](=O)[O-])c(O)c1 | n | n | 5.2µM | 5.8µM
C=CCOC(=O)NC(c1ccc(F)c(F)c1)C(C(=O)CCl)C(=O)OC (centres undefined) | n | x | x | x
CC1(C)C(=O)C=C[C@@]2(C)C1C=C[C@@]1(C)C2CC[C@@]2(C)C(c3ccoc3)OC(=O)C3OC312 (some centres undefined) | n | x | 12µM | 16µM
COC(=O)c1ccc2nc(-c3ccccc3)c(Cc3ccsc3)n2c1 | x | n | u | 21µM
C[C@@H](c1ncncc1F)C(O)(Cn1cncn1)c1ccc(F)cc1F (some centres undefined) | x | x | n | n
CC(C)c1ccc(NC(=O)c2ccccc2NC(=O)C2CC=CCC2C(=O)O)cc1 (centres undefined) | n | n | u | n
CC(COc1ccccc1)NN (centres undefined) | x | x | n | n
Cc1[nH]n(-c2ccccc2)c(=O)c1C(c1cc(Cl)ccc1O)c1c(C)[nH]n(-c2ccccc2)c1=O | n[12.3 µM] | n | u | n
Cc1ccc(S(=O)(=O)N(C)C)cc1NC(=O)Cn1c(CN2CCOCC2)nc2ccccc2c1=O | n | n | n | u
CCOc1cc(Br)c(C=O)cc1OCC | n | x | 6.51µM | 5.17µM
CC(C)(C)n1ncc2c(=O)n(CC(=O)NCc3ccc(F)cc3)cnc21 | n | n | 8.2µM | 6.51µM
Cc1cn2c(=O)cc(COC(=O)c3cccc(NC(=O)COc4ccc(Cl)cc4)c3)nc2s1 | n | n | n | n
CNc1oc(-c2cccs2)nc1C#N | n | n | u | u
c1ccc2c(N3CCOCC3)c3c(nc2c1)CCC3 | x | n | n | n
CSCCC(C(=O)Nc1c(C)cccc1C)N1CCN(c2ccc(F)cc2)CC1 (centres undefined) | x | n | 20.6µM | u
CS(=O)(=O)c1ccc(CNC(=O)[C@@H]2C[C@H]2[C@@H](NP(=O)(c2ccccc2)c2ccccc2)c2ccccc2)cc1 | n | x | x | x
Cc1c(C(=O)N(C)Cc2ccc(F)cc2)sc(=O)n1Cc1ccc(Cl)c(Cl)c1 | x | n | 23.1µM | u
Clc1cccc(-c2ccc(-c3nc4ccccn4c3NCc3ccccc3)cc2)c1 | n | u | 23µM | 16µM
O=C(CN(Cc1ccco1)C(=O)c1ccc(F)cc1)Nc1ccccc1Br | n | n | n | n
COc1ccc(Cl)cc1N(CC(=O)NC(C)(C)C)S(=O)(=O)c1ccc(C)c([N+](=O)[O-])c1 | n | n | 21µM | 16µM
O=C(Cn1c(C(F)(F)F)nc2ccccc21)N=Nc1c(O)[nH]c2ccc(Br)cc12 | n | n | 18µM | u
CCOc1ccc(-c2c[n+]3c(n2-c2ccccc2)CCCCC3)cc1 | n | n | 0.0073µM | 0.082µM
COc1cc(OC)cc(-c2cc3nc(C)cc(N4CCN(C(=O)c5ccco5)CC4)n3n2)c1 | n | x | x | x
SMILES | TDP1 inh | ClpP mod | DT40 TDP1 no CPT | TDP1 cell CPT
COc1ccc(-n2c(N)c(C(=O)NCc3ccco3)c3nc4ccccc4nc32)cc1 | n | 32µM | u | u
CCCCCSc1nnc(-c2ccc(Br)cc2)o1 | n[12.3 µM] | n | n | n
CCOc1ccc(NC(=O)c2ccco2)cc1 | n | n | n | n
CN(c1cccc(NC(=O)CN(c2ccc(F)cc2)S(C)(=O)=O)c1)S(C)(=O)=O | n | n | n | n
O=C(CN1C(=O)c2ccccc2S1(=O)=O)Nc1cccc(S(=O)(=O)N2CCCCC2)c1 | n | n | 18µM | u
COc1cccc(CNC(=O)c2oc3c(c2C)-c2nn(Cc4cccc(Cl)c4)cc2CC3)c1 | n | u | 18µM | u
COc1cccc(/C=C/C(=O)c2ccc3c(c2)OCO3)c1OC | n | n | 18.4µM | u
CCOc1ccc(Br)cc1CNCCSc1nnnn1-c1ccccc1 | n | n | u | 18µM
COc1ccc(C(=O)Nc2ccc3nc(SCC(=O)N4CCCc5ccccc54)sc3c2)cc1 | n | u | 18µM | 9.2µM
CCN(CC(=O)NCc1cccs1)c1ccc(S(=O)(=O)N2CCN(C)CC2)cn1 | n | n | n | n
Cc1cc(NS(=O)(=O)c2ccc(NC(=O)c3cc4c(=O)n5ccccc5nc4s3)cc2)nc(C)n1 | 40µM | n | u | n
CN(C)c1ccc(-c2nc3ccccn3c2Nc2ccc3c(c2)OCCO3)cc1 | n | n | u | 21µM
CN(C)c1ccc2c3c(ccc(N(C)C)c13)C(=O)OC2 | x | n | n | n
CC(=O)Nc1cc(OC(C)=O)c2nonc2c1OC(C)=O | n | n | 18µM | u
O=S(=O)(NCc1ccccc1)c1ccc(NC(=S)NCc2ccco2)cc1 | x | n | 12µM | u
Cc1cccc(NC(=O)N2CCCC2C(=O)NCc2cccs2)c1 (centres undefined) | n | 17.8µM | n | n
CCN(CC)c1cc(C)c2cc(NC(=O)c3cccc(OC)c3)ccc2n1 | n | n | u | u
Cc1ccc(C2NC(=O)c3ccccc3O2)cc1 (centres undefined) | n | n | n | n
C[C@@H]1CN(Cc2ccc3c(c2)CN(Cc2cccc4cccnc24)CCO3)C[C@H](C)O1 | x | x | u | n[9.04 µM]
CCOC(=O)c1c(-c2ccc(C)cc2)csc1NC(=O)c1cc(=O)c2cc(C)c(C)cc2o1 | n | n | n | n
CN(C(=O)COC(=O)c1ccccc1SCC(=O)N1CCCC1)C1CCS(=O)(=O)C1 (centres undefined) | n | n | n | n
Fc1ccc(-n2ncc3c(NC4CCCCCC4)ncnc32)cc1 | n | n | 23µM | 23µM
N#Cc1c(N)sc2c1CCCCCC2 | n | n | n | n
